# HEK293 viab – cell viability loss counter-screen; Potency, µM (top dose mostly 57.1 µM), inactives show at the highest dose activity change, negative = cytotoxicity, hits mostly cytotoxic; AID 1671193; 0.12% of 150,000 active; HEK-293-SNCA-luc viability, GF-AFC fluorescence, 24 h;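 also: 0% = DMSO-treated cells and -100% = medium-only wells without cells; nearly all actives have a fitted effect of over 30% in size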
#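 HEK-293-SNCA-luc cells (1500/well) plated 24 h, then exposed 24 h to a dilution series; GF-AFC added 30 min at 37C, fluorescence 405/540 nm; normalised to medium-only and DMSO wells, Hill fit.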
# SNCA expr inh – SNCA gene expression inhibition. 0.17% of 140,000 active. HEK-293 SNCA-luciferase knock-in, luminescence, 24 h. Potency, µM (doses to about 57.2 µM), inactives show at the highest dose activity change, negative = inhibition, hits mostly inhibitors. AID 1671194;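 also: plate controls were DMSO cells for no effect and cell-free wells for full effect; nearly all actives have a fitted effect of over 45% in size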
# 3T3 cytotox – NIH 3T3 cell cytotoxicity. NIH 3T3 viability, CellTiter-Glo ATP luminescence, 48-72 h. Potency, µM (series often up to 96.7 µM), for the others: top-dose activity change, negative = cytotoxicity, hits mostly inhibitors. 4.3% of 94,000 active; also: nearly all actives have a fitted effect of over 55% in size
#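 Cytotoxicity was measured by CellTiter-Glo ATP luminescence after 48 or 72 h compound exposure at 37 °C. Mouse NIH 3T3 fibroblasts were seeded at 400 cells/well and dosed by 23 nL pin transfer.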
# hNpr1 antagonist – blocks ANP-stimulated signaling of human Npr1 receptor. P16066. HEK293 hNpr1 GloSensor cGMP, ANP-stimulated luminescence. Potency, µM (highest dose often 46.3 µM), inactives show at the highest dose activity change, negative = inhibition, hits mostly inhibitors. 1.6% of 76,000 active; calls by dose curve; also: nearly all actives have a fitted effect of over 60% in size
# Target sequence (P16066 whole entry, looked up): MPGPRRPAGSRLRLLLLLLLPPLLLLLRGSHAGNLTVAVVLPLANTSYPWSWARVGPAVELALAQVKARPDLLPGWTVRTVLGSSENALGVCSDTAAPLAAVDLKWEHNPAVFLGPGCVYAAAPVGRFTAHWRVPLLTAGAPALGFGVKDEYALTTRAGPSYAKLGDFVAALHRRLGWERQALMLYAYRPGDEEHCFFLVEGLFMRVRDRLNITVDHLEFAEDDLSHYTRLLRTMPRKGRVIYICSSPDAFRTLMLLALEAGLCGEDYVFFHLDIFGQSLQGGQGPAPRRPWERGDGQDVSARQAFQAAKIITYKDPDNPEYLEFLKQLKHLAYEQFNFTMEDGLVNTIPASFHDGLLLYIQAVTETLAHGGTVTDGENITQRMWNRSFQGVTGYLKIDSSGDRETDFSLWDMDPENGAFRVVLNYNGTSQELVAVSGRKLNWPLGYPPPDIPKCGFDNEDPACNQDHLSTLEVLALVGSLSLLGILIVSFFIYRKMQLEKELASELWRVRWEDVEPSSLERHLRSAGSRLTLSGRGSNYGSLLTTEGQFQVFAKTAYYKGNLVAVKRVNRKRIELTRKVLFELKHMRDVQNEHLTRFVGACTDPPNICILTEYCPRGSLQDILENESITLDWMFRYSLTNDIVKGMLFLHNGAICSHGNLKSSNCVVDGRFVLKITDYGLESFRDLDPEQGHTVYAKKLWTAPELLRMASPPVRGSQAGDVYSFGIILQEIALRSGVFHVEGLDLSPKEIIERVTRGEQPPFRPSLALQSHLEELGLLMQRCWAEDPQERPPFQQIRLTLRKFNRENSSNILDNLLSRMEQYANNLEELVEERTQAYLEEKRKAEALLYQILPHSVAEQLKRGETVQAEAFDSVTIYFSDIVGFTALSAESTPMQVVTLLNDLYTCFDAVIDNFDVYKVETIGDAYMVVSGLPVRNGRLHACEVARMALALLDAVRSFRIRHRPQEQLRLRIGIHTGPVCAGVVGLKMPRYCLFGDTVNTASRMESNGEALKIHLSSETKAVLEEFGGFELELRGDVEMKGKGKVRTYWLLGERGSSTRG
#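 HEK293 cells stably expressing human Npr1 and cGMP GloSensor pGS-40F, loaded 2 h with 2% GloSensor reagent, given compound 30 min at room temperature. Luminescence read before and 20 min after 0.1 nM hNppA.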
# HEK293 tox – cytotoxic compounds in HEK 293 cells; HEK 293 viability, ATP luminescence (CellTiter-Glo), 48-72 h; Potency, µM (highest dose often 115 µM), for inactives: at the top dose activity change, negative = cytotoxicity, usual class: inhibitors; 6.6% of 94,000 active; also: nearly all actives have a fitted effect of over 60% in size
#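 Luminescence from cellular ATP, measured with CellTiter-Glo, indicates HEK 293 viability. Cells plated at 250 cells/well are treated with compound for 48 or 72 hr at 37 degree Celsius before reagent addition.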
# Luciferase inh – Photinus pyralis luciferase inhibition; purified P. pyralis luciferase, luminescence, biochemical; AID 1347043; Potency, µM (titrated, usually from 115 µM), most hits filed as inhibitors; P08659; 2.5% of 76,000 active; also: nearly all actives have a fitted effect of over 65% in size
#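 Inhibitors were tested against purified firefly luciferase in a biochemical, low-substrate format (both substrates at 10uM) and luminescence measured with a CCD imager.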
# Numbers without * were called inactive; i = inactive; ? = inconclusive; . = not tested or not shown; ! = not confirmed by another sample; [ ] = another dose, or the depositor's remark. This is a sample that favours compounds with a hit; in the whole collection about 7.4% have one here. Unless noted, calls follow the shape of the dose curve; as a rule, active = well fitted curve in the direction sought with a large enough effect; inconclusive = small, poorly fitted or top-dose-only effect, or another doubt; inactive = no such curve, though single readings can be large; an effect the other way counts as inactive or inconclusive. Unless noted, % is scaled to controls: 0 for no effect and ±100 for the full control effect; potency is read from the fitted curve at half-maximal effect.
SMILES,HEK293 viab,SNCA expr inh,3T3 cytotox,hNpr1 antagonist,HEK293 tox,Luciferase inh
COc1ccc(N2CCN(C(=O)COc3cccc(-c4nnc5n4CCCC5)c3)CC2)cc1,5%,-22%,-13%,3%,?,i
Fc1ccc2nc(CO[C@H]3CN(Cc4ccccn4)C[C@H]3F)[nH]c2c1,5%[87.6 µM],-2%[87.6 µM],-2%[138 µM],4%[70.6 µM],-11%[172 µM],i
COc1ccc2[nH]c3c(c2c1)CCNC31CCN(Cc2ccc(F)c(F)c2)CC1,3%[12.5 µM],7%,35µM*,-12%,?,i
CCNC(=O)N[C@H]1C[C@@H](Cc2cc(-c3ccccc3)on2)C1(C)C,-6%[87.6 µM],71%[87.6 µM],?,-21%[70.6 µM],?,?
COc1cc(OCc2ccccc2)ccc1CN1CC[C@@]2(O)CCNC[C@H]2C1,-14%,-6%,20µM*,-3%,22µM*,i
O=C(NCc1ccc(F)c(F)c1)c1ccc2nnc(Cc3ccc(Cl)cc3)n2c1,-23%,-11%,35µM*,.,?,.
O=C(c1ccc(F)c(F)c1)N1CCCN(c2cc(-c3ccc(F)cc3)[nH]n2)CC1,1%,28%,-5%,-14%,?,i
CN(C)c1ccc(CN[C@H]2CC(C)(C)[C@@H]3C[C@@](C)(O)CC[C@]23CCC(=O)NCCc2c[nH]c3ccccc23)cc1,?,?,18µM*,-9%,18µM*,i
COc1ccc(-c2cnc([C@@H]3COCCN3Cc3nc4ccccc4n3C)[nH]2)cc1,4%[87.6 µM],9%[87.6 µM],?,?,?,i
COC1C(=O)N(c2cccc(F)c2)C12CCN(C(=O)c1cc3ccccc3[nH]1)CC2 (stereo unspecified),-13%,42%,?,-3%,32µM*,?
COc1ccc(F)cc1-c1cccc(C(=O)NCCNC(=O)Cc2ccc(F)cc2)c1,0%[12.5 µM],5%,?,.,?,.
COc1ccccc1C(=O)N1CCCC2(COc3ccccc3C(=O)N2)C1 (stereo unspecified),2%,-13%,?,?,?,i
CC(C)c1nc2c(c(-c3ccc(Cl)cc3)n1)CN(C(=O)c1ccc(Cl)nc1)CC2,-8%,4%,?,.,?,.
Cc1ccc(-c2cccc(CN3CCCC(NC(=O)c4c(C)noc4C)C3)c2)cc1Cl (stereo unspecified),-18%,?,?,.,22µM*,.
O=C(NC1CCCC1)N1CCCC(C(=O)N2CCCC(c3nc4ncccc4[nH]3)C2)C1 (stereo unspecified),-1%,-1%,-23%,.,0%,.
COc1ncccc1-c1nc2cc(C(=O)Nc3ccc(C)cc3)ccc2o1,5%[12.5 µM],30%[87.6 µM],?,.,?,.
CCOC(=O)C1CCN(C(=O)c2nc3sccn3c2-c2cccc(C#N)c2)CC1,-5%,-1%,-29%,.,-17%,.
O=C(NCc1cccc(F)c1)c1nc2c(o1)CCN(Cc1cccc(F)c1F)CC2,3%[87.6 µM],4%[87.6 µM],45µM*,?,50µM*,i
CCc1ccccc1S(=O)(=O)N1CCCC(Cn2c(C3CC3)nc3cccnc32)C1 (stereo unspecified),-17%,-15%,?,-19%,40µM*,i
Cc1ccc(-c2cc(C(=O)NCCCc3ccccc3)c3cnn(C)c3n2)c(C)c1,-5%,-8%,?,.,?,.
COc1cccc(CN2C[C@@H](CO)[C@H](NC(=O)c3ccccc3)C2)c1,-13%,6%,?,-10%,35µM*,i
O=C(C1CCCN1C(=O)Nc1ccc(Cl)cc1)N1CCC(c2nc3ccncc3[nH]2)C1 (stereo unspecified),-8%,-3%,?,.,-28%,.
CNC12CC3C[C@@](C)(C1)C[C@](C)(C3)C2,-6%,.,.,.,.,.
Cc1ccc(C(=O)N2CCN(Cc3ccccc3-c3ccc(C)c(Cl)c3)CC2)cc1,3%[12.5 µM],-21%,?,.,40µM*,.
O=C(NCc1ccccn1)c1nc2sccn2c1-c1ccncc1,-7%,-6%,-27%,.,5%,.
SMILES,HEK293 viab,SNCA expr inh,3T3 cytotox,hNpr1 antagonist,HEK293 tox,Luciferase inh
COc1ccc2cc(C3CN(Cc4cc5n(n4)CCNC5)CCO3)ccc2c1 (stereo unspecified),4%,125%,?,-21%,?,i
Cn1ncc2c(C(=O)Nc3cccnc3)cc(-c3ccc(C(F)(F)F)cc3)nc21,.,.,-2%,.,4%,.
O=C(c1ccc2nnc(-c3ccc(Cl)cc3)n2c1)N1CCN(Cc2ccccc2)CC1,-16%,?,28µM*,.,25µM*,.
Cc1cccc(-c2noc([C@@H]3C[C@@H](O)CN3Cc3ccc(Cl)cc3)n2)c1,-9%[87.6 µM],176%[87.6 µM],?,-16%[70.6 µM],100µM*,63µM*
CN1CCN(c2cc(=O)c3ccnc(N4CCOCC4)c3o2)CC1,5%[87.6 µM],10%[87.6 µM],?,4%[70.6 µM],i,i
O=c1[nH]c(C2CCCN(Cc3ccc(-c4cc(F)cc(F)c4)cc3)C2)nc2ccc(F)cc12 (stereo unspecified),2%,?,?,-26%,45µM*!,i
CN(C)c1ccc(/C=C2\C(=O)Nc3ccccc32)cc1,-28%,0%,.,.,.,.
O=C1NC(=NC2CCCCC2)C2(CCN(Cc3ccc(F)cc3)C2)N1c1cc(F)cc(F)c1 (stereo unspecified),?,?,32µM*,.,?,.
COc1ccc(-c2cn3cc(C(=O)NCCc4ccc(Cl)cc4)nc3s2)cc1,-21%,81%,-26%,.,-6%,.
Cc1ccc(OCc2nc(C3CCN(C(=O)Cc4cccc(F)c4)C3)no2)cc1 (stereo unspecified),5%,-3%,?,.,?,.
CN1CCN(C(=O)C2CCc3nnc(-c4cccc(C(F)(F)F)c4)n32)CC1 (stereo unspecified),-7%,-28%,-19%,.,-10%,.
O=C(C[C@@H]1CCNC[C@@H]1Cc1cc(-c2ccc(F)cc2)on1)NCc1ccco1,-4%[87.6 µM],-5%[87.6 µM],?,-13%[70.6 µM],?,i
CC(=O)c1cccc(NC(=O)CN2C(=O)NC3(CCC(C(C)(C)C)CC3)C2=O)c1 (stereo unspecified),0%,?,40µM*,0%,?,i
COc1ccccc1-c1ccc(CN2CCCC(c3nc4ccc(F)cc4c(=O)[nH]3)C2)cc1 (stereo unspecified),2%,-16%,40µM*!,?,35µM*!,i
Cc1nn(-c2ccc(C(C)C)cc2)c(C)c1[C@@H]1C=C[C@@H](NC(=O)NCc2ccccc2)C1,?,?,25µM*,7.1µM*,25µM*,?
Cc1ccc(-c2c(C(=O)NCCc3ccccc3)nc3sccn23)cc1,-30%,19%,18µM*,.,45µM*,.
O=C(Nc1cnc(-c2ccc(Cl)cc2)nc1)c1ccccc1Cl,-11%,39%,2%,?,?,0.63µM*
